Measurements from PubChem BioAssay (EPA / NIEHS).
Values joined by “and” are separate entries in the source; they are usually repeats but may differ in a detail not shown here. Equal entries are not always repeated. Results filed as inconclusive are left out. More than one record can exist for a structure, and the calls need not agree. Active and inactive are the calls of the source. Rule for the calls: active = hit-call score of the fitted dose curve at least 0.9, where 1 is the maximum; inconclusive = response in the unintended direction; inactive = score below 0.9.

How the values were obtained:
[1] = TOX21_p53_BLA_p4_viability: Viability Assessment in the Tox21 HCT-116 p53 Agonism Beta-lactamase Assay, Phase 4 (AID 2283597);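 note: hits lower the luminescence signal meaning cytotoxicity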
Procedure, shortened: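 ATP content by CellTiter-Glo luminescence, 30 min RT, read after the beta-lactamase ratio step. Cells: HCT116, 4000/well, compound added after 5 h, exposure 16 h at 37C. Signal loss = reduced viability.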

[2] = target: Cellular tumor antigen p53 (Homo sapiens) (UniProt P04637); assay: TOX21_p53_BLA_p5_ratio: Tox21 HCT-116 p53 Agonism Beta-lactamase Assay, Ratio, Phase 5 (AID 2283599)
Cellular tumor antigen p53 (Homo sapiens), sequence (P04637 whole entry, looked up): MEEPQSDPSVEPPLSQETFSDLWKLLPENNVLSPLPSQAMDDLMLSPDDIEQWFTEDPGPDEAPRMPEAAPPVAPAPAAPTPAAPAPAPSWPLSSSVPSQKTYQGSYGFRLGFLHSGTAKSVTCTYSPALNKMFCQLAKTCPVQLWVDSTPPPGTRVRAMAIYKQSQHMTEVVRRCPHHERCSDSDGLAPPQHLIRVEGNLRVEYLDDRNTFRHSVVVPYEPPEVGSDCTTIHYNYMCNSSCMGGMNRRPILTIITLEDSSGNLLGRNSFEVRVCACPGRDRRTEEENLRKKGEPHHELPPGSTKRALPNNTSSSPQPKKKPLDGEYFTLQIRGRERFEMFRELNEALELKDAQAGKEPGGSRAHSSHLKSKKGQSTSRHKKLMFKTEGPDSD
Procedure, shortened: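 Beta-lactamase reporter ratio (blue 460 nm over green 530 nm, 405 nm excitation) after 2 h CCF4-AM loading, in HCT-116 cells exposed 16 h at 37 C to compounds pinned at 217-fold dilution. Increases relative to DMSO baseline scored.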

[3] = TOX21_p53_BLA_p5_viability: Viability Assessment in the Tox21 HCT-116 p53 Agonism Beta-lactamase Assay, Phase 5 (AID 2283600)
Procedure, shortened: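 ATP luminescence (CellTiter-Glo, 30 min, RT) served as the viability read-out, with loss of signal indicating cytotoxicity. Compounds in DMSO were pinned at a 217-fold dilution onto 4000 cells/well and incubated 16 h, 37C.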

[4] = target: Cellular tumor antigen p53 (Homo sapiens) (UniProt P04637); assay: TOX21_p53_BLA_p4_ratio: Tox21 HCT-116 p53 Agonism Beta-lactamase Assay, Ratio, Phase 4 (AID 2283601)
Procedure, shortened: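 Signal is the blue/green (460nm/530nm) ratio of cleaved versus uncleaved CCF4-AM substrate, read after 2 h substrate loading. Cells were HCT116 carrying the p53-responsive beta-lactamase reporter, dosed 16 h at 37C, 5% CO2; CellTiter-Glo measured in parallel.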

[5] = Tanguay_ZF_120hpf_MORT_legacy: (Legacy) Oregon State University Tanguay Lab 120 Hour Post-fertilization zebrafish Assay for Mortality (AID 2283633)
Procedure, shortened: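 Brightfield scoring of embryo death (binary) at 24 and 120 hpf; static exposure 6–120 hpf, 28C, sealed and foil-covered. Pronase-dechorionated 5D wild-type larvae, single embryo per well. DMSO 0.64% v/v; trimethyltin chloride 5uM positive control.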

[6] = Tanguay_ZF_120hpf_YSE_legacy: (Legacy) Oregon State University Tanguay Lab 120 Hour Post-fertilization zebrafish Assay for Yolk Sac Edema (AID 2283634);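 for AC50: actives raise the incidence of yolk sac edema above the DMSO baseline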
Procedure, shortened: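 Binary brightfield scoring of yolk sac edema at 120 hpf; DMSO baseline, gain-of-signal fitting. Dechorionated 5D larvae, one per well, static exposure 6–120 hpf, 28C, 0.64% DMSO. Dead embryos not scored.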

[7] = Tanguay_ZF_120hpf_AXIS_legacy: (Legacy) Oregon State University Tanguay Lab 120 Hour Post-fertilization zebrafish Assay for Body Axis Malformation (AID 2283635);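 for AC50: potency for an increased fraction of larvae scored with body axis malformation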
Procedure, shortened: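 Embryos: 5D wild-type, pronase-dechorionated 4 hpf; static exposure 6–120 hpf, 28C, sealed, dark, 1 embryo/well, 0.64% DMSO. 120 hpf axis malformation scored present/absent; dead embryos excluded. Analysed as gain of signal vs DMSO.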

[8] = Tanguay_ZF_120hpf_EYE_legacy: (Legacy) Oregon State University Tanguay Lab 120 Hour Post-fertilization zebrafish Assay for Eye Malformation (AID 2283636);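 note: binary presence or absence of eye malformation scored by brightfield in 120 hpf larvae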
Procedure, shortened: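 Binary brightfield scoring of eye defects at 120 hpf after static exposure from 6 hpf of single pronase-dechorionated wild-type embryos (28C, 0.64% DMSO). Non-mortality endpoints omitted where embryos died; fit vs DMSO.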

[9] = Tanguay_ZF_120hpf_SNOU_legacy: (Legacy) Oregon State University Tanguay Lab 120 Hour Post-fertilization zebrafish Assay for Snout Malformation (AID 2283637)
Procedure, shortened: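 Binary snout-malformation call at 120 hpf in wild-type 5D embryos, chorion removed by pronase, under static exposure from 6 hpf at 28C (0.64% DMSO). Embryos dying by 24 or 120 hpf excluded.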

[10] = Tanguay_ZF_120hpf_JAW_legacy: (Legacy) Oregon State University Tanguay Lab 120 Hour Post-fertilization zebrafish Assay for Jaw Malformation (AID 2283638);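 for AC50: active means more embryos with jaw malformation than DMSO controls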
Procedure, shortened: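 Binary jaw-malformation calls at 120 hpf by brightfield imaging; DMSO (0.64% v/v) = baseline. Embryos: 5D wild-type, pronase-dechorionated, one per well from 6 hpf, static exposure, 28C, sealed, dark.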

Measured: AC50

NNc1nc(-c2ccc([N+](=O)[O-])cc2)cs1
inactive: [3]
active: [1] 46.1 µM | [2] 39.6 µM | [4] 43.5 µM

CCCCc1oc2ccccc2c1C(=O)c1cc(I)c(OCCN(CC)CC)c(I)c1
active: [1] 31.3 µM and 50.9 µM and 23 µM | [4] 64.9 µM
inactive: [2] | [3] | [4] | [5] | [6] | [7] | [8] | [9] | [10]

CCCCCCCCCCCC(=O)NCCCN(C)C
active: [1] 29 µM | [2] 86 µM | [3] 65.7 µM | [4] 59.8 µM

NCc1cccc(CN)c1
inactive: [1] | [3] | [4]

CCC(=O)C=Cc1ccc(OC)cc1
inactive: [1] | [2] | [3] | [4]

c1cnc2c(c1)ccc1cccnc12
inactive: [2] | [3] | [4]
active: [1] 41.8 µM

CCCCCCOC(=O)c1ccc(O)cc1
inactive: [3]
active: [1] 43.2 µM and 64.2 µM | [2] 70.6 µM and 76.8 µM | [4] 67.3 µM and 80 µM

C=CC(=O)OCC(CO)(COCC(COC(=O)C=C)(COC(=O)C=C)COC(=O)C=C)COC(=O)C=C
active: [1] 3.32 µM | [2] 82.5 µM | [3] 2.74 µM | [4] 65 µM

CCOC(C)=O
inactive: [1] | [2] | [3] | [4]

CCCCCCCCCC=CCC1CC(=O)OC1=O (centres undefined)
inactive: [1] | [2] | [3] | [4]

Cc1ccc(C(=O)c2ccccc2)cc1
inactive: [1] | [2] | [4]

O=C(c1ccccc1)c1ccccc1
inactive: all assays above

c1ccc(CNc2ncnc3c2ncn3C2CCCCO2)cc1 (centres undefined)
inactive: [1] | [3]

C=CC(C)(CCC=C(C)C)OC(C)=O (centres undefined)
inactive: [1] | [2] | [4]

O=C(CCCN1CCC(O)(c2ccc(Cl)cc2)CC1)c1ccc(F)cc1
active: [6] 13.1 µM | [7] 5.66 µM | [8] 4.96 µM | [9] 2.46 µM | [10] 5.66 µM
inactive: all other assays above

O=C(Nc1cccc([N+](=O)[O-])c1)c1cc2ccccc2cc1O
active: [1] 16.6 µM | [2] 4.65 µM | [4] 11.6 µM
inactive: [3]

O=C(NO)c1ccccc1
inactive: [1] | [2] | [3] | [4]

CCCCCCc1ccc(N)cc1
inactive: [1] | [2] | [3] | [4]

Cc1ccc(S(=O)(=O)O)cc1
inactive: [1] | [3]

NS(=O)(=O)O
inactive: [2] | [3] | [4]

CCCCC=O
inactive: [5] | [7]
active: [6] 45.3 µM | [8] 38.4 µM | [9] 44.9 µM | [10] 38.8 µM

CCCCCCCCCCCCOS(=O)(=O)O
inactive: [5] | [6] | [7] | [8] | [9] | [10]

CN(C)CCOC(c1ccccc1)c1ccccc1
active: [6] 15.4 µM | [7] 22.3 µM | [10] 14.6 µM
not listed: [2] | [4]
inactive: all other assays above

O=C(O)c1cccc(C(=O)O)n1
inactive: [2] | [3] | [4]

NCCN
inactive: [2] | [3] | [4]

CC(O)COc1ccccc1 (centres undefined)
inactive: [2] | [3] | [4]

CCCCCCC(C)(C)C(=O)O
inactive: [2]

CCC(C)c1ccccc1O (centres undefined)
inactive: [5] | [6] | [7] | [8] | [9] | [10]

CCCCC(CC)C(=O)O (centres undefined)
inactive: [5] | [6] | [7] | [9] | [10]

Oc1c(Cl)cc(Cl)cc1Sc1cc(Cl)cc(Cl)c1O
active: [3] 82 µM and 85.7 µM
inactive: [3]

CCC(C)c1nccnc1OC (centres undefined)
inactive: [4]

CCCCCCCCC1CCC(=O)O1 (centres undefined)
inactive: [2] | [3] | [4]

O=C(O)C(=O)O
inactive: [2] | [4]

O=C1NS(=O)(=O)c2ccccc21
inactive: [5] | [6] | [7] | [8] | [9] | [10]

NC(=NCCCCCCN=C(N)/N=C(\N)Nc1ccc(Cl)cc1)/N=C(\N)Nc1ccc(Cl)cc1
active: [2] 79.6 µM [middle of 4 runs] | [4] 71.4 µM [middle of 5 runs]
inactive: [2]
